According to PubChem BioAssay AID2796 (The Scripps Research Institute Molecular Screening Center, 2010):
Among all 320,000 compounds or so, about 8,000 (2.5%) were called active. This excerpt belongs to a sample that is enriched for actives. Values without a mark were called inactive. Cut-off read from the data, not from the text of the source: active = activation above about 47%; inactive = the rest.

target: Aryl hydrocarbon receptor (Homo sapiens) (UniProt P35869); experiment: AHR activators, primary screen, cell-based, luminescence, luciferase reporter, human (AID 2796); conditions: AHR-responsive luciferase reporter cells, at 5 µM, active compounds read high;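 note: 0% = vehicle wells and 100% = reference agonist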
Sequence (P35869 whole entry, looked up): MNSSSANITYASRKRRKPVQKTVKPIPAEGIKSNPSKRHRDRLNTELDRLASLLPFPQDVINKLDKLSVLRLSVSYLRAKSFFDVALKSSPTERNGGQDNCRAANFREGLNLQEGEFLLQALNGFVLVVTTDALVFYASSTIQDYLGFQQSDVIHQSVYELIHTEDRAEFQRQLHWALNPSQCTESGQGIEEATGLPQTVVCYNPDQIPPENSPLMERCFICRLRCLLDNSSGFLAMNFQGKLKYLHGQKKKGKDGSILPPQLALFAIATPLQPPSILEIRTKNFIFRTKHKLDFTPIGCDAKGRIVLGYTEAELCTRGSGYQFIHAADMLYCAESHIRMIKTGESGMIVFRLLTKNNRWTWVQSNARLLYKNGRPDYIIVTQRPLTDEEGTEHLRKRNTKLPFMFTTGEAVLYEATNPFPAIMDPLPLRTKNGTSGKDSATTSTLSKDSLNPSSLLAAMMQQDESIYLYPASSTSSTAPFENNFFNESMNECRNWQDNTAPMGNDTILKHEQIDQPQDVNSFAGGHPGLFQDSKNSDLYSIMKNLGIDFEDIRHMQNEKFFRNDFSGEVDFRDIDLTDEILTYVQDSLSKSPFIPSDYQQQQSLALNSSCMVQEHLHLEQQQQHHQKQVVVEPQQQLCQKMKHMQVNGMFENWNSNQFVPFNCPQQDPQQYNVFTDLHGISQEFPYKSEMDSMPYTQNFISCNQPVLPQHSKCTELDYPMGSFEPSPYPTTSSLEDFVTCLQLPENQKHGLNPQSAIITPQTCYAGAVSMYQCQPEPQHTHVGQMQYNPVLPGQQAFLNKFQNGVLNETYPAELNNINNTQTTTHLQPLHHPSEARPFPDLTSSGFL

Row | SMILES | activation
1 | CCOCCCNC(=O)C(NC(=O)CNC(=O)c1ccccc1)c1ccc(C)cc1 (stereo unspecified) | 0.56%
2 | CCOC(=O)CNC(=O)N1c2ccccc2Sc2ccccc21 | -1.17%
3 | COc1ccc(N2CCN(S(=O)(=O)c3cc4c5c(c3)C(C)C(=O)N5CCC4)CC2)cc1 (stereo unspecified) | -1.29%
4 | Cc1cccc(C)c1Nc1nnc(SCC(=O)NCCCN2CCCC2=O)s1 | -0.54%
5 | COc1ccc(-c2cc(C(=O)NCCCN3CCCC3=O)c3ccccc3n2)cc1OC | 11.6%
6 | CCCc1cc(=O)oc2c(C)c(OCC(=O)N3CCC(C(=O)O)CC3)ccc12 | 0.65%
7 | Cc1[nH]nc(SCC(=O)NCC(C)C)c1[N+](=O)[O-] | -0.18%
8 | Cc1ccc(NC(=O)COC(=O)CNC(=O)c2ccc(Cl)cc2Cl)cc1S(=O)(=O)N1CCOCC1 | -1.57%
9 | COc1ccc2[nH]c(C(=O)N/N=C/c3cc(OC)c(OC)c(OC)c3)cc2c1 | 30.9%
10 | COc1ccc(CNC(=O)CNC(=O)c2sc3ccccc3c2Cl)cc1OC | -3.5%
11 | COC(=O)c1ccc(/C=C/c2c(-c3ccc(OC)cc3)sc3ccccc23)cc1 | 51.7% (active)
12 | Cc1ccc2[nH]c(=O)c(CN(CC3COCCO3)C(=O)Nc3ccccc3C)cc2c1 (stereo unspecified) | 9.5%
13 | N#Cc1ccccc1NC(=O)c1ccc2c(c1)OCO2 | 32.1%
14 | O=S(=O)(Nc1ccc(-n2cnnn2)cc1)c1ccc(Cl)cc1 | 1.5%
15 | CCC(CC)c1nnc(NC(=O)/C=C/c2ccco2)s1 | 46.2%
16 | CNC(=O)Nc1cc(C(C)(C)C)no1 | 1.28%
17 | CC(=O)Oc1ccccc1C(=O)Nc1ncc([N+](=O)[O-])s1 | 6.57%
18 | CC(C)c1ccccc1OCC(O)CN(CC(O)COc1cccc2ccccc12)C(C)C (stereo unspecified) | 5.3%
19 | COc1cccc(-c2nn(C)c3sc(C(=O)N4CCN(c5ccccc5)CC4)cc23)c1 | 9.25%
20 | Cc1cccc[n+]1CC(=O)c1ccccc1 | 1.77%
21 | CC(NC(=O)c1cc(=O)[nH]c2ccccc12)c1ccc(F)cc1F (stereo unspecified) | -1.44%

Row | SMILES | activation
22 | C=CC1=C(C(=O)O)N2C(=O)[C@@H](NC(=O)/C(=N\OCC(=O)O)c3csc(N)n3)[C@H]2SC1 | -1.86%
23 | Cc1c(C(=O)Nc2ccccn2)oc2ccc(Br)cc12 | 49.7% (active)
24 | COc1cc(/C=C2/C(=O)ON=C2C)ccc1OCc1ccccc1F | 0.62%
25 | Cn1c(=O)c2cn(-c3cccc4ccccc34)cc2n(C)c1=O | 18.1%
26 | CSc1ccccc1NC(=O)c1cc(Cl)sc1Cl | 0.71%
27 | COc1cccc(/C(C)=N/Nc2ncc(Cl)cc2Cl)c1 | 53.5% (active)
28 | Cn1c(=NC(=O)c2ccco2)sc2cccc(F)c21 | 58% (active)
29 | Cc1nn(C)c(C)c1Sc1ccccc1N | 2.57%
30 | CCc1ccccc1NC(=O)/C(=C/c1ccccc1)c1ccccc1 | 0.15%
31 | O=C(Nc1ccc(OC(F)(F)F)cc1)c1ccc2c(c1)no[n+]2[O-] | 93.6% (active)
32 | COc1ccccc1C1=CC(=O)CCC1 | 0.36%
33 | CN(C)S(=O)(=O)c1ccc2oc(SCC(=O)Nc3ccccc3F)nc2c1 | 10.3%
34 | CCc1cc2c(=O)c(-c3ccon3)c(N)oc2cc1OC | 59.6% (active)
35 | Cn1ncc2c(N3CCCCC3)nc(NCCCO)nc21 | 5.05%
36 | CCOP(=O)(OCC)C(Nc1ccc([N+](=O)[O-])cc1)c1ccc(Cl)cc1 (stereo unspecified) | 0.69%
37 | Cc1ccc(S(=O)(=O)N(C)c2ccc(OCC(=O)OCC(=O)N(CC#N)c3ccccc3)cc2)cc1 | -1.55%
38 | COc1ccccc1C(=O)N(Cc1ccc(C)o1)C1CCS(=O)(=O)C1 (stereo unspecified) | -1.67%
39 | CCOC(=O)Cc1csc(NC(=O)COc2ccc3c(C)cc(=O)oc3c2)n1 | 59.9% (active)
40 | CCNC(=O)c1cnn(-c2ccccc2)c1-c1ccccc1 | 0.69%
41 | COc1ccc(NC(=O)c2cnc(NS(=O)(=O)c3ccccc3)nc2)cc1 | -2.22%
42 | O=C(Nc1ccc(S(=O)(=O)Nc2ccccn2)cc1)c1ccccc1 | -0.84%

Row | SMILES | activation
43 | CC(=O)Nc1cccc(-c2nc3ccccc3s2)c1C | -9.79%
44 | COc1ccccc1-c1cc(C(=O)N2CCCCC2)no1 | 32.7%
45 | Cc1csc(=Nc2ccccc2)n1CCO | 4.51%
46 | O=C(Cc1ccccc1)NNC(=O)C1CCN(c2ncccn2)CC1 | 0.76%
47 | COC(=O)c1ccc(C(=O)NC2CC(C)(C)Cc3c2cnn3-c2ccc(F)cc2)nc1 (stereo unspecified) | -1.69%
48 | CCCNC(=O)C(=O)Nc1cc2c3c(c1)CCC(=O)N3CCC2 | 28.5%
49 | CCN(CC)CCNC(=O)CCCCCn1c(=O)[nH]c2cc(C(=O)OC)ccc2c1=O | 1.58%
50 | C=CCNC(=O)CSc1nc2sc(C)c(C)c2c(=O)[nH]1 | 107% (active)
51 | c1cnc(N2CCN(c3ccc4ccccc4n3)CC2)nc1 | 120% (active)
52 | O=C(Nc1nc2ccccc2s1)c1ccc2c(c1)OCO2 | 6.38%
53 | Cc1nn(-c2ccccc2)c(=O)c2noc(C)c12 | -0.28%
54 | COc1ccccc1C(=O)Nn1c(-c2cccs2)nc2ccccc2c1=O | 13.9%
55 | O=C(COC(=O)c1n[nH]c2ccccc12)Nc1ccccc1Br | 53.9% (active)
56 | COc1ccc(-c2[nH]nc(-c3ccccc3)c2-c2nc3ccccc3[nH]2)cc1 | 4.79%
57 | COCCN1CCn2c(nc3cc(NS(C)(=O)=O)ccc32)C1 | 4.78%
58 | O=C(Cn1cncn1)N/N=C/c1c2ccccc2cc2ccccc12 | 84.8% (active)
59 | O=C(CSc1nnc(-c2ccccc2O)o1)NC1CCCCC1 | -6.68%
60 | CCOCCCNc1nc(-c2ccccc2)nc2ccccc12 | 13.5%
61 | CC(NC(=O)COC(=O)c1ccc(Cl)cc1O)c1ccc(F)cc1 (stereo unspecified) | 3.35%
